Assay results reported in the supplement of paper PMC4237247.
Where a name gives a salt, the structure may show the parent alone.

tested on: HeLa; assay: percent cells in G1 phase; higher = more G1 arrest; conditions: 10 µM; 20 h
Description: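 HTS of 79,827 drug-like compounds at 10 uM. HeLa cells in 384-well plates were treated for 20 h, fixed, stained with Vybrant DyeCycle Green and scanned on an Acumen eX3 cytometer to give per-well cell cycle profiles (% cells in each phase). The plate Z' was 0.51. Only hits are listed: G1 hits >4 SD and S hits >5 SD from the mean.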

Row | Structure (SMILES) | percent cells in G1 phase
1 | COc1ccc(C(=O)c2coc3ccc(OC)cc3c2=O)cc1 (hit class: G1-phase inhibitor) | 70.5%
2 | C[C@@H]1C[C@H]2[C@@H]3C[C@H](F)C4=CC(=O)C=C[C@]4(C)[C@@]3(Cl)[C@@H](O)C[C@]2(C)[C@H]1C(=O)COC(=O)C(C)(C)C [Clocortolone pivalate] (hit class: S-phase inhibitor) | 43.2%
3 | CCN(CC)Cc1c(O)ccc2c(=O)c(-c3ccccc3)coc12 (hit class: S-phase inhibitor) | 55.9%
4 | CC(=O)C1=C(O)C(=O)N(CC(=O)O)C1c1ccccc1F (configuration not stated) (hit class: S-phase inhibitor) | 61.1%
5 | COc1ccc(CSc2nncn2N)cc1 (hit class: S-phase inhibitor) | 61.4%
6 | c1ccc2c(c1)Nc1nc3ccccc3nc1O2 (hit class: G1-phase inhibitor) | 70.5%
7 | Cc1cc(N2CCCCC2)c(F)cc1[N+](=O)[O-] (hit class: S-phase inhibitor) | 44.7%
8 | CC[C@@H](C(=O)[C@@H](C)[C@@H](O)[C@H](C)CCc1ccc(C)c(O)c1C(=O)O)[C@H]1O[C@](CC)([C@H]2CC[C@](O)(CC)[C@H](C)O2)C[C@@H]1C [Lasalocid sodium salt] (hit class: G1-phase inhibitor) | 73.9%
9 | Nc1ccn([C@H]2CC[C@@H](CO)O2)c(=O)n1 [Zalcitabine] (hit class: S-phase inhibitor) | 45.1%
10 | O=C(COc1ccc(Cl)cc1)NC(Cc1c[nH]c2ccccc12)C(=O)O (configuration not stated) (hit class: G1-phase inhibitor) | 69%
11 | Cn1c(SCc2ccccc2)nc2ccccc2c1=O (hit class: S-phase inhibitor) | 60%
12 | COc1c(C)c2c(c(O)c1C/C=C(\C)CCC(=O)O)C(=O)OC2 [Mycophenolic acid] (hit class: S-phase inhibitor) | 39%
13 | O=C1c2c(O)ccc(O)c2C(=O)c2c(NCCNCCO)ccc(NCCNCCO)c21 [Mitoxantrone dihydrochloride] (hit class: G1-phase inhibitor) | 70%
14 | Cc1ccc(-c2cc(-c3ccccc3Cl)[nH]n2)c(O)c1 (hit class: G1-phase inhibitor) | 69.2%
15 | COc1[nH]c2ccccc2c1C=NO (hit class: S-phase inhibitor) | 59.4%
16 | C[C@@H]1CCC[C@H](C)N1NC(=O)c1ccc(Cl)c(S(N)(=O)=O)c1 [Clopamide] (hit class: G1-phase inhibitor) | 70.5%
17 | Cc1cc([N+](=O)[O-])ccc1NCc1ccc(F)c(F)c1 (hit class: G1-phase inhibitor) | 69.8%
